Measurements taken from PubChem BioAssay (Tox21).
Records with an inconclusive call do not appear. Where a call stands in place of a potency, no number is given. A number with no mark means an inactive call. Active and inactive are the calls of the source. Calls come from the whole dose curve; as a rule, active = well fitted cell-killing curve with a large enough effect in the repeat runs; inconclusive = weak or mixed curves, or effect the other way; inactive = no such curve, though single readings can be large or run the other way.
Potency is the fitted concentration of half-maximal effect.

Assay: qHTS assay to identify small molecule agonists of the estrogen receptor alpha (ER-alpha) signaling pathway in the presence of an antagonist - cell viability counter screen (AID 1259386);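 note: cells exposed to compounds for 22 h at 37 °C before the viability read; nearly all actives have a fitted effect of over 30% in size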
Details: VM7Luc4E2 viability, CellTiter-Fluor fluorescence, 22 h; series mostly up to 92.4 µM
Text: National Center for Advancing Translational Sciences [NCATS]
NIH Chemical Genomics Center [NCGC]
U.S. Environmental Protection Agency [EPA]
National Institutes of Environmental Health Sciences [NIEHS]
National Toxicology Program [NTP]
U.S. Food and Drug Administration [FDA]
Estrogen receptor (ER), a member of nuclear hormone receptor plays an important role in development, metabolic homeostasis and reproduction. Two subtypes of ER, ER-alpha and ER-beta, have similar expression patterns with some uniqueness in both types. Endocrine disrupting chemicals (EDCs) and their interactions with steroid hormone receptors like ER causes disruption of normal endocrine function. Therefore, it is important to understand the effect of environmental chemicals in ER signaling pathway. For identifying ER agonists, VM7Luc4E2 cell line has been used in the current assay.
VM7Luc4E2 cell line (provided by Denison MS, University of California) endogenously expresses full-length ER-alpha and is stably transfected with a plasmid containing four estrogen responsive elements (ERE) upstream of a luciferase reporter gene. This current screening for measuring luciferase reporter gene activity using VM7Luc4E2 cells against Tox21 10K library collection is a confirmation study on agonist mode screening in presence of ER-antagonist (ICI-182,780) at 10.0nM final concentration. The cytotoxicity of the compounds was tested in parallel by measuring the cell viability using CellTiter-Fluor assay system (Promega, Madison, WI) in the same wells.
Tox21 Assay Protocol Summary:
VM7Luc4E2 cells were cultured in phenol red free assay medium containing 10% charcoal stripped FBS for 5 days prior to the assay. The cells were dispensed at 4,000 cells in 4uL of assay medium per well into white wall/solid-bottom 1536-well plates (Corning Life Sciences, Corning, NY) using a Multidrop Combi (Thermo Fisher Scientific Inc., Waltham, MA) dispenser. After the assay plates were incubated at 37C and 5% CO2 for 24hr, 1uL of 10.0nM (final concentration) ICI-182,780 or assay buffer was added using two separate tips of Flying Reagent Dispenser (FRD, Aurora Discovery, San Diego, CA). Then 23nL of compounds dissolved in DMSO at 15 concentrations and positive controls or DMSO only was transferred to the assay plates by a Pintool station (Wako, San Diego, CA). The assay plates were incubated at 37C and 5% CO2 for 22hr. After 21hr incubation at 37C, 1uL/well CellTiter-Fluor reagent (Promega Corporation, Madison, WI) was added to each well using FRD and after 1hr incubation at 37C and 5% CO2, the fluorescence signal was measured on ViewLux plate reader (PerkinElmer, Shelton, CT).
For `Cn1ccnc1`, the Potency was “inactive”.
With `CCN(CCC#N)c1ccc(N=Nc2ccc([N+](=O)[O-])cc2)cc1` the Potency was “inactive”.
For `CCCCCCCCCCCC(=O)Cl`, the Potency was “inactive”.
In the case of `CCOC=C(C(=O)OCC)C(=O)OCC`, the Potency is reported as “inactive”.
With `CC(C)(c1ccc(Oc2ccc(N)cc2)cc1)c1ccc(Oc2ccc(N)cc2)cc1` the Potency was 54.5 µM (active).
For `CCNc1nc(NC(C)(C)C)nc(OC)n1`, the Potency was “inactive”.
For `CC(=O)[C@]1(O)Cc2c(O)c3c(c(O)c2[C@@H](O[C@H]2C[C@H](N)[C@H](O)[C@H](C)O2)C1)C(=O)c1ccccc1C3=O`, the Potency was 18.8 µM (active).
With `CCCCCN=C(N)N/N=C/c1c[nH]c2ccc(OC)cc12` the Potency was 33.5 µM (active).
In the case of `CCCCCCCCSCc1cc(C)c(O)c(CSCCCCCCCC)c1`, the Potency is reported as “inactive”.
In the case of `CN1CCN(c2ccccc2/C=C2\SCCN(c3ccc(Cl)c(Cl)c3)C2=O)CC1`, the Potency is reported as 68.6 µM (active).
With `[Cl][Sc]([Cl])[Cl]` the Potency was “inactive”.
With `O=[N+]([O-])c1ccc(O)c2ncccc12` the Potency was 11.9 µM (active).
With `C=C(C)CCO` the Potency was “inactive”.
In the case of `O=C(N[C@H](CO)[C@H](O)c1ccc([N+](=O)[O-])cc1)C(Cl)Cl`, the Potency is reported as “inactive”.
For `CC(C)c1ccc2sc3ccccc3c(=O)c2c1`, the Potency was “inactive”.
With `CCC(O)CO` (stereo not given) the Potency was “inactive”.
With `Cc1cc(C)c(O)c(C(C)(C)C)c1` the Potency was “inactive”.
With `C1=CCCC1` the Potency was “inactive”.
With `CCn1c2ccccc2c2ccccc21` the Potency was “inactive”.
In the case of `CC(C)=CCC[C@H](C)CC=O`, the Potency is reported as “inactive”.
With `O=C(c1ccccc1)c1ccc(Cl)cc1` the Potency was “inactive”.
In the case of `CC(=O)CC(N)=O`, the Potency is reported as “inactive”.
In the case of `C/C(=N\[Si](C)(C)C)O[Si](C)(C)C`, the Potency is reported as “inactive”.
With `O=C(CCN1CCC(c2ccccc2)C1)c1ccc2c(c1)OCCO2` (stereo not given) the Potency was “inactive”.
For `Cc1ccc(C=O)cc1`, the Potency was “inactive”.
With `c1ccc(-c2ccc(C(c3ccccc3)n3ccnc3)cc2)cc1` (stereo not given) the Potency was “inactive”.
In the case of `COc1ccc(OC)c(N=Nc2c(O)ccc3ccccc23)c1`, the Potency is reported as 6.11 µM (active).
With `Cc1ccc2sc3cccc(C)c3c2c1` the Potency was “inactive”.
For `CCc1cccc(C)c1N(C(=O)CS(=O)(=O)O)C(C)COC` (stereo not given), the Potency was “inactive”.
In the case of `CCCCC/C=C\C=C\C(=O)OCC`, the Potency is reported as “inactive”.
With `CSc1ccc(O)cc1C` the Potency was “inactive”.
For `CCCCCCCCCCCCS(=O)(=O)Cl`, the activity change, negative = cytotoxicity was -0.178% [at 19 µM].
In the case of `Clc1cccc(Cl)n1`, the Potency is reported as “inactive”.
`O=C(O)CN(CCCN(CC(=O)O)CC(=O)O)CC(=O)O` gave an activity change, negative = cytotoxicity of -13.1% [at 19 µM].
In the case of `CCC(C)(C)c1ccc(CC(C)CN2C[C@@H](C)O[C@@H](C)C2)cc1` (stereo not given in full), the Potency is reported as “inactive”.
In the case of `CCC1(C)C(=O)N(Cl)C(=O)N1Cl` (stereo not given), the Potency is reported as “inactive”.
In the case of `CCCCCCCCc1ccc(Nc2ccc(CCCCCCCC)cc2)cc1`, the Potency is reported as “inactive”.
In the case of `O=C(NCc1ncc(C(F)(F)F)cc1Cl)c1c(Cl)cccc1Cl`, the Potency is reported as “inactive”.
`COc1cc2ncnc(Nc3cccc(Cl)c3)c2cc1OC` gave an activity change, negative = cytotoxicity of -5.87% [at 19 µM].
With `O=C1CCC(=O)N1` the Potency was “inactive”.
